Experimental data reported in PubChem BioAssay (EPA / NIEHS).
The source made the active and inactive calls. The calls were made as follows: active = hit-call score of the fitted dose curve at least 0.9, where 1 is the maximum; inactive = score below 0.9.

What was measured:
[1] = molecular target: CCAAT/enhancer-binding protein beta (Homo sapiens) (UniProt P17676); assay: ATG_C_EBP_CIS: Attagene CIS-FACTORIAL HepG2 Assay for human CCAAT/Enhancer Binding Protein (C/EBP) beta (AID 2282927); settings: HepG2 Attagene cis-factorial transcription factor reporter; actives raise or lower the signal
Outline: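 Endogenous transcription factor activity in human liver HepG2 cells is inferred from induction of a CEBPB-linked reporter mRNA. Exposure lasts 24 h; activity is fitted in both directions relative to DMSO.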

[2] = ATG_CMV_CIS: Attagene CIS-FACTORIAL HepG2 Assay for human CMV (Internal Marker) (AID 2282928); settings: HepG2 CMV promoter reporter, transcription factor profiling; actives raise or lower the signal;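 also: endpoint acts as a background internal control marker rather than a target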
Outline: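 Fluorescence intensity of RT-PCR-derived reporter fragments, resolved by capillary electrophoresis, gives the signal. HepG2 liver cells bearing transfected cis-element reporters were treated 24 h; activity in either direction was fit relative to DMSO-treated controls.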

[3] = ATG_DR4_LXR_CIS: Attagene CIS-FACTORIAL HepG2 Assay for human Liver X Receptor (LXR), DR4 submotif (AID 2282929); settings: HepG2 Attagene DR4 cis-reporter, mRNA transcription; actives raise or lower the signal
Outline: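 Cells were transfected with multiple reporter transcription units, exposed to chemicals for 24 hours, then lysed for RNA. Reporter mRNA induction was measured by RT-PCR with capillary electrophoresis detection and fitted in both directions relative to DMSO.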

[4] = ATG_AP_1_CIS: Attagene CIS-FACTORIAL HepG2 Assay for human Activator Protein 1 (AP-1) (AID 2282931); settings: HepG2 Attagene cis-factorial AP-1 reporter mRNA; actives raise or lower the signal
Outline: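 Endogenous transcription-factor activity in human HepG2 liver cells is read through a cis-promoter reporter transcript, sampled 24 h after dosing. Detection uses RT-PCR with capillary electrophoresis; values come from bidirectional fitting relative to DMSO.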

[5] = ATG_AP_2_CIS: Attagene CIS-FACTORIAL HepG2 Assay for human Activator Protein 2 (AP-2) (AID 2282932); settings: HepG2 AP-2 cis-reporter, Attagene transcription factor profiling; actives raise or lower the signal
Outline: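 Endogenous transcription factor activity is reported through transfected multiplex reporter constructs in HepG2, after 24 h of compound exposure. Transcripts were quantified by RT-PCR and capillary electrophoresis of fluorescent fragments. Bidirectional fit against DMSO.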

[6] = ATG_BRE_CIS: Attagene CIS-FACTORIAL HepG2 Assay for human Bone Morphogenetic Protein (BMP) Response Element (BRE) (AID 2282933); settings: HepG2 BMP response element reporter, Attagene transcription factor profiling; actives raise or lower the signal
Outline: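 A HepG2 multiplex reporter system measured inducible reporter mRNA 24 h post-dosing. Detection: RT-PCR, 6-FAM primer extension, HpaI digestion, capillary electrophoresis. Activity fitted bidirectionally relative to DMSO.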

[7] = molecular target: Retinoic acid receptor alpha (Homo sapiens) (UniProt P10276); assay: ATG_DR5_RAR_CIS: Attagene CIS-FACTORIAL HepG2 Assay for human Retinoic Acid Receptor Alpha (RARE), DR5 submotif (AID 2282934); settings: HepG2 Attagene cis-factorial RARE DR5 reporter, mRNA; actives raise or lower the signal
Outline: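 Transient MRTU transfection of HepG2; 24 h compound treatment; TriZol RNA, oligo(dT) RT, PCR, FAM labelling, capillary electrophoresis. Bidirectional fit vs DMSO. Endogenous TF activity at DR5 RARE.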

[8] = molecular target: Transcription factor E2F1 (Homo sapiens) (UniProt Q01094); assay: ATG_E2F_CIS: Attagene CIS-FACTORIAL HepG2 Assay for human E2F Transcription Factor 1 (AID 2282935); settings: HepG2 Attagene cis-reporter, E2F reporter RNA transcripts; actives raise or lower the signal
Outline: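 Gain or loss of reporter transcript, fitted against DMSO, reflects E2F1-driven transcription. Transiently transfected HepG2 dosed 24 h before RNA isolation. Quantified by fluorescent RT-PCR products separated by capillary electrophoresis.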

[9] = ATG_E_Box_CIS: Attagene CIS-FACTORIAL HepG2 Assay for human Enhancer Box (E-box) (AID 2282936); settings: HepG2 E-box cis-reporter transcription, actives raise or lower the signal
Outline: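 E-box-driven reporter transcripts measured in transiently transfected HepG2 after 24 h exposure: RNA reverse-transcribed, PCR-amplified, fluorescently labelled, digested and resolved by capillary electrophoresis. Gain or loss relative to DMSO.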

[10] = ATG_M_61_CIS: Attagene CIS-FACTORIAL HepG2 Assay for M61 Transcription Factor (Internal Marker) (AID 2282937); settings: HepG2 Attagene CIS-FACTORIAL M61 internal marker reporter; actives raise or lower the signal
Outline: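 Cells were transfected with reporter units under cis-regulatory promoters, treated with chemicals for 24 h, then lysed for RNA. Reporter transcripts were quantified by RT-PCR and capillary electrophoresis, and activity was fitted bidirectionally against DMSO.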

[11] = ATG_EGR_CIS: Attagene CIS-FACTORIAL HepG2 Assay for human Early Growth Response 1 (EGR1) (AID 2282938); settings: HepG2 Attagene CIS-FACTORIAL EGR reporter mRNA; actives raise or lower the signal
Outline: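 Endogenous TF activity in HepG2 liver cells was gauged through cis-promoter reporter constructs transiently transfected. After 24 h dosing, reporter mRNA was quantified by RT-PCR and capillary electrophoresis, and curves fitted in both directions versus DMSO.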

[12] = ATG_M_19_CIS: Attagene CIS-FACTORIAL HepG2 Assay for M19 Transcription Factor (Internal Marker) (AID 2282939); settings: HepG2 Attagene CIS-FACTORIAL M19 internal marker reporter; actives raise or lower the signal
Outline: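 Chemical-treated HepG2 (24 h) with MRTU constructs; reporter transcripts detected by fluorescent RT-PCR fragment analysis on capillary electrophoresis. Internal background marker, DMSO as baseline.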

[13] = ATG_ERE_CIS: Attagene CIS-FACTORIAL HepG2 Assay for Estrogen Response Element (ERE) (AID 2282940); settings: HepG2 ERE cis-reporter, Attagene RNA transcript; actives raise or lower the signal
Outline: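 Human liver cells (HepG2) bearing transiently transfected, promoter-regulated reporter units were exposed 24 h. Reporter mRNA induction was detected by capillary electrophoresis of labelled RT-PCR products and fitted bidirectionally to DMSO.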

[14] = ATG_Ets_CIS: Attagene CIS-FACTORIAL HepG2 Assay for human Erythroblast Transformation Specific (ETS) (AID 2282941); settings: HepG2 ETS cis-reporter transcription, actives raise or lower the signal
Outline: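 Multiplexed reporter transcript profiling: HepG2, 24 h treatment, total RNA to cDNA, PCR, 6-FAM labelling, HpaI cut, capillary electrophoresis. Gain- or loss-of-signal fitted against DMSO.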

[15] = molecular target: Hepatocyte nuclear factor 3-beta (Homo sapiens) (UniProt Q9Y261); assay: ATG_FoxA2_CIS: Attagene CIS-FACTORIAL HepG2 Assay for human Forkhead box A2 (FOXA2) (AID 2282942); settings: HepG2 cis-reporter transcription factor activity, 24 h; actives raise or lower the signal
Outline: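 Endogenous transcription factor activity was read in HepG2 cells carrying transiently transfected cis-promoter reporter units. After 24 h dosing, reporter mRNA was quantified by RT-PCR and capillary electrophoresis, and values fitted bidirectionally versus DMSO.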

[16] = ATG_FoxO_CIS: Attagene CIS-FACTORIAL HepG2 Assay for human Forkhead box O (FoxO) (AID 2282943); settings: HepG2 Attagene cis-reporter, FoxO element, mRNA; actives raise or lower the signal
Outline: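 HepG2, transient MRTU transfection (cis element, endogenous TFs). Dose 24 h. TriZol RNA → oligo(dT) RT → PCR → 6-FAM primer extension → HpaI cut → CE. Gain/loss vs DMSO.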

[17] = ATG_GATA_CIS: Attagene CIS-FACTORIAL HepG2 Assay for human GATA Binding Protein (AID 2282944); settings: HepG2 GATA cis-element reporter, Attagene multiplex mRNA; actives raise or lower the signal
Outline: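 Transfected cis-reporter HepG2 cells were treated with chemicals for 24 hours. Total RNA was then converted to cDNA, amplified with reporter-specific primers and analysed by fluorescent capillary electrophoresis, using DMSO-treated wells as baseline.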

[18] = ATG_GLI_CIS: Attagene CIS-FACTORIAL HepG2 Assay for human Zinc Finger Protein GLI1 (AID 2282945); settings: HepG2, Attagene cis-factorial reporter mRNA, GLI element; actives raise or lower the signal
Outline: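 Bidirectional curve fits relative to DMSO, using reporter mRNA levels from RT-PCR plus capillary electrophoresis. Cells were HepG2 transiently carrying cis-regulated reporter constructs, harvested 24 h after dosing.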

[19] = molecular target: Bile acid receptor (Homo sapiens) (UniProt Q96RI1); assay: ATG_IR1_CIS: Attagene CIS-FACTORIAL HepG2 Assay for human Nuclear Receptor Subfamily 1 Group H Member 4 (NR1H4), IR1 submotif (AID 2282946); settings: IR1 reporter transcription, actives raise or lower the signal
Outline: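 HepG2 cells transiently transfected with multiplexed cis-element reporter units read endogenous transcription factor activity. After 24 h compound exposure, reporter mRNA was quantified by RT-PCR, fluorescent labelling, HpaI digestion and capillary electrophoresis; bidirectional fitting versus DMSO baseline.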

[20] = molecular target: Aryl hydrocarbon receptor (Homo sapiens) (UniProt P35869); assay: ATG_Ahr_CIS: Attagene CIS-FACTORIAL HepG2 Assay for human Aryl Hydrocarbon Receptor (Ahr) (AID 2282930); settings: HepG2 AhR cis-factorial reporter transcription; actives raise or lower the signal
Outline: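 Transient MRTU transfection of HepG2 → 24 h compound exposure → total RNA, oligo(dT) RT → PCR, 6-FAM extension, HpaI cut → CE fluorescence. DMSO = baseline; bidirectional curve fit.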

Measured: AC50

Sequence of Transcription factor E2F1 (Homo sapiens) (Q01094 whole entry, looked up): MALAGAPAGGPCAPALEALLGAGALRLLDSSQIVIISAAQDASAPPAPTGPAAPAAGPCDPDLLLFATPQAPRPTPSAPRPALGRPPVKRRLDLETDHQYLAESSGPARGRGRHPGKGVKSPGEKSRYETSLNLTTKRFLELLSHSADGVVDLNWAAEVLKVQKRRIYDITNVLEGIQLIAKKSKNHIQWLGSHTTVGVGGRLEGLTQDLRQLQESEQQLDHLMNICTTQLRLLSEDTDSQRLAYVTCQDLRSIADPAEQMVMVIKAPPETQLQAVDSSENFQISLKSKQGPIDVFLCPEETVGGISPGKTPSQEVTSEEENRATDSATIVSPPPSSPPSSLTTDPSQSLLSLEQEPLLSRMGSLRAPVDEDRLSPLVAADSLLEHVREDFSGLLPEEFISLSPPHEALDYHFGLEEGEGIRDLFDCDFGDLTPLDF
Sequence of CCAAT/enhancer-binding protein beta (Homo sapiens) (P17676 whole entry, looked up): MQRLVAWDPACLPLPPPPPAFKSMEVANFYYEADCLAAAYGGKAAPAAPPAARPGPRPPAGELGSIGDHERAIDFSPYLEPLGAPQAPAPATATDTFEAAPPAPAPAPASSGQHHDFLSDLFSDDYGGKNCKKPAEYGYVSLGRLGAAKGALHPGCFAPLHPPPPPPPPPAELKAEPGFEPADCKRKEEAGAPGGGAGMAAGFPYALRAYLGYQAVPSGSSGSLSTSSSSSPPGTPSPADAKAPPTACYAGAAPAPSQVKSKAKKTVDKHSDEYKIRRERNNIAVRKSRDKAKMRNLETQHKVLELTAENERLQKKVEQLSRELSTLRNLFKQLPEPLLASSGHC
Sequence of Hepatocyte nuclear factor 3-beta (Homo sapiens) (Q9Y261 whole entry, looked up): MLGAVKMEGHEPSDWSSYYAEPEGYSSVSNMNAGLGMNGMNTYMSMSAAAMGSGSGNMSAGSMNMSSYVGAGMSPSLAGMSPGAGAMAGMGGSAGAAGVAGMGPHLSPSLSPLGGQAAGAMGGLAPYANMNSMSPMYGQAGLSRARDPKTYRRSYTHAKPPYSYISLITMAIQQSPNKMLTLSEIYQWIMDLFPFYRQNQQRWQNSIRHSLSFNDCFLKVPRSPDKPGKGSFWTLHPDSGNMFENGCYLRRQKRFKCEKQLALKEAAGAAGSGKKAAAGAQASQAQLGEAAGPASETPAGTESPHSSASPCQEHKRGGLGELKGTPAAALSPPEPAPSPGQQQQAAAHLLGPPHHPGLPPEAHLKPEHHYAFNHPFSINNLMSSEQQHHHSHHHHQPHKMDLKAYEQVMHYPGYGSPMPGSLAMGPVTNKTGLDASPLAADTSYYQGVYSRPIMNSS
Sequence of Retinoic acid receptor alpha (Homo sapiens) (P10276 whole entry, looked up): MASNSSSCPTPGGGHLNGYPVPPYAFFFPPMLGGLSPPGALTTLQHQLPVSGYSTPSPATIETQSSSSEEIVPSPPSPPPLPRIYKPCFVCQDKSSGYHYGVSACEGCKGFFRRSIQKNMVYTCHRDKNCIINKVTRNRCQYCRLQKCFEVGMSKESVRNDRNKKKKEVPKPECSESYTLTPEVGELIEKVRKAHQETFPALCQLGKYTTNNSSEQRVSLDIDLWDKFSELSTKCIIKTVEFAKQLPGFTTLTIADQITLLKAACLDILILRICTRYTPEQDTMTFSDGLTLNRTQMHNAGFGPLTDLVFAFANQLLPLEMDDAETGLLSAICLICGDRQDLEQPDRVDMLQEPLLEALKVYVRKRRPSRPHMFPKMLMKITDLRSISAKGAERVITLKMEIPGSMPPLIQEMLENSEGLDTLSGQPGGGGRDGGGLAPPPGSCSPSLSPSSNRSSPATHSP
Sequence of Bile acid receptor (Homo sapiens) (Q96RI1 whole entry, looked up): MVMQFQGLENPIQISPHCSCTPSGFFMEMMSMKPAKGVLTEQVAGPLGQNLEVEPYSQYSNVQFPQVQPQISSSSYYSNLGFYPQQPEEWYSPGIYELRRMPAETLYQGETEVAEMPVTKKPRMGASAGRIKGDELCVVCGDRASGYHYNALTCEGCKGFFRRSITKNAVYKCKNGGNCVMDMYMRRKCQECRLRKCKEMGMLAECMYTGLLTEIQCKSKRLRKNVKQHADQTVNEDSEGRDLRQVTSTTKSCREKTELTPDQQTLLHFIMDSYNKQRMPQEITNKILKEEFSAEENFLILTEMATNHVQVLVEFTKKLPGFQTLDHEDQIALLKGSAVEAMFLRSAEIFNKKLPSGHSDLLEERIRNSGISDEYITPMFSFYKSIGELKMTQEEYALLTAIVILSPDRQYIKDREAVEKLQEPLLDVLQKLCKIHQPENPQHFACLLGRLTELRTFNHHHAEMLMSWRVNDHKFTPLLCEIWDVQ
Sequence of Aryl hydrocarbon receptor (Homo sapiens) (P35869 whole entry, looked up): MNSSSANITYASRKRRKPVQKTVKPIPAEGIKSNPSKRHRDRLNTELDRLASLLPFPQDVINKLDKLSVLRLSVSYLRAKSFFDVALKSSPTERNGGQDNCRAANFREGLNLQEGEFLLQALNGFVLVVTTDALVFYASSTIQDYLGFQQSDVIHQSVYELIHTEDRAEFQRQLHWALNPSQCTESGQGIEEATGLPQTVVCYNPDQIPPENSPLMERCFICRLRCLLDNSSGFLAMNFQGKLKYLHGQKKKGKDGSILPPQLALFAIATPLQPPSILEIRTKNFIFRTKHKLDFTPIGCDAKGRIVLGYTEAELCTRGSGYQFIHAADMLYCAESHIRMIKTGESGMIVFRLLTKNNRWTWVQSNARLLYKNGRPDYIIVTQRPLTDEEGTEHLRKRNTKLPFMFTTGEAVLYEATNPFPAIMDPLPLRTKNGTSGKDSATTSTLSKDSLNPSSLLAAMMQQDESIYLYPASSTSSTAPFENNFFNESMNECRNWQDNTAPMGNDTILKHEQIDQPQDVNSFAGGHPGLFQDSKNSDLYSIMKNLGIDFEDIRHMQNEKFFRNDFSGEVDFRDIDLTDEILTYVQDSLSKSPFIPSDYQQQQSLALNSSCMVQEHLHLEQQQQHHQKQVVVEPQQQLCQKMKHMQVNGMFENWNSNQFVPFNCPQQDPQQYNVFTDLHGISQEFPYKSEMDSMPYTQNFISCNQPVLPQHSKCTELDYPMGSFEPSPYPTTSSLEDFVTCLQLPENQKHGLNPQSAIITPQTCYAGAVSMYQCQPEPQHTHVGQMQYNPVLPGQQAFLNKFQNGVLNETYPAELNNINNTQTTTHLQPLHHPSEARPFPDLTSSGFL

CC(C)c1ccc(CO)cc1
inactive: [1] | [2] | [3] | [4] | [5] | [6] | [7] | [8] | [9] | [10] | [11] | [12] | [13] | [14] | [15] | [16] | [17] | [18] | [19]

CNC(=O)O/N=C/C(C)(C)S(C)=O (centres undefined)
active: [3] 99.5 µM | [4] 73 µM | [13] 84.1 µM
inactive: [1] | [2] | [5] | [8] | [9] | [10] | [11] | [12] | [14] | [15] | [16] | [17] | [18] | [19]

O=[N+]([O-])c1ccc(O)c([N+](=O)[O-])c1
inactive: [1] | [2] | [3] | [20] | [4] | [5] | [8] | [9] | [10] | [11] | [12] | [14] | [15] | [16] | [17] | [18]

CCCCCCCCC(=O)NCc1ccc(O)c(OC)c1
inactive: [1] | [2] | [4] | [5] | [7] | [8] | [9] | [10] | [11] | [12] | [13] | [14] | [15] | [16] | [18]
active: [3] 54.5 µM | [6] 171 µM
